Drawing on PubChem BioAssay AID598 (SRMLSC, 2007), this text covers viability for 99 compounds.

Among all 85,000 compounds or so, about 5,100 (6%) were called active. The sample as a whole holds a higher share of actives than the screen did. A number with no mark means an inactive call.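 How the source made its calls: active means viability at or below 40%; inactive means viability above 40%.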

The experiment in a line: H69AR cell viability reduction – human, 86K library, primary screen (AID 598).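 Further: multidrug resistant small cell line overexpressing MRP-1 efflux transporter; 100% = mean luminescence of untreated control wells.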 The conditions noted are these: H69AR lung tumor viability, ATP luminescence, 72 h; at 10 µM; active compounds read low.
On to `CCCc1[nH]nc2c1C(c1ccc(OC)c(Cn3nc(C)c(Br)c3C)c1)C(C#N)=C(N)O2` (centres undefined), for which the viability (as a rule, a read-out of living cells in per cent, often relative to untreated cells) was 87.4%.

Take `CS(=O)(=O)N(Cc1nc2sc3c(c2c(=O)[nH]1)CCCC3)C1CCCCC1`: the viability was 16.8% (active).

As to `O=C(NC1CCC(O)CC1)c1ccc(S(=O)(=O)NCc2ccco2)cc1` (centres undefined), the viability was 96.7%.

In the case of `Cc1cc(Br)ccc1NC(=O)C1CCCO1` (centres undefined), the viability is 101%.

Take `CCNCCC(=O)N1c2ccccc2Sc2ccc(NC(=O)OCC)cc21`: the viability was 78.6%.

Take `CCOc1ccccc1N=C1NC(=O)CS1`: the viability is 85.9%.

Regarding `CC(C)(C)N1CC(c2nc3ccccc3n2Cc2ccc(F)cc2)CC1=O` (centres undefined), the viability was 79.4%.

As to `Cc1nc2cc(NC(=O)NCc3ccccc3)ccc2o1`, the viability is 95.1%.

`CC1CC(C)CN(CC(=O)N2c3ccccc3CCc3ccccc32)C1` (centres undefined): the viability was 82.7%.

For the compound `CC(Nc1nc(N2CCCC2)nc2ccccc12)c1ccccc1` (centres undefined), the viability was 12.4% (active).

For `Cc1cccc(N2C(=O)c3cccnc3C2=O)c1`, the viability was 92.3%.

Consider `COc1ccc2oc(C)c(NC(C)=O)c2c1`, for which the viability was 97.4%.

On to `CC(C)(C)c1ccc(C(=O)NCC(=O)OCN2C(=O)c3ccccc3C2=O)cc1`, for which the viability is 104%.

Consider `O=C(CN1CCN(S(=O)(=O)/C=C/c2ccccc2)CC1)NC(=O)NCc1ccco1`, for which the viability is 93.8%.

In the case of `Cc1ccc(C)c(NC2=NCC(=O)N2c2ccc3c(c2)OCCO3)c1`, the viability is 100%.

Turning to `Cc1csc(NC(=O)CN2CCCCCC2)n1`, the viability was 95.1%.

As to `COC(=O)c1cc(OC)ccc1-c1ccc(OC)cc1`, the viability is 29.3% (active).

With `Cc1noc(C)c1CSCC(=O)Nc1nc2ccc(Oc3ccccc3)cc2s1`, the viability was 76.8%.

`CCNC(=O)c1sccc1-n1cccc1`: the viability is 103%.

For `O=C(Nc1c(-c2ccccc2)nc2c(Br)cc(Br)cn12)c1ccco1`, the viability was 29.5% (active).

As to `c1ccc2c(-c3nn4nnnc4c4ccccc34)cccc2c1`, the viability was 64.8%.

As for `COc1ccc(C2CC(=O)n3c(nc4ccccc43)S2)cc1OC` (centres undefined), the viability is 115%.

For `CN(C)C(=O)c1cc(Br)ccc1Cl`, the viability is 100%.

On to `COC(=O)CNS(=O)(=O)c1ccc(OC)cc1`, for which the viability was 91.5%.

For the compound `COc1ccc(C(=O)n2nc(-c3ccc(Cl)cc3)nc2N)cc1OC`, the viability is 83.9%.

For the compound `COc1ccc(OC)c(NC(=O)CN2CCN(C(=O)c3ccco3)CC2)c1`, the viability is 73.5%.

On to `O=C(CN1CCN(C(=O)c2ccco2)CC1)Nc1ccc2c(c1)OCO2`, for which the viability was 110%.

Consider `N#Cc1c2c(c(N3CCN(CCO)CC3)n3c1nc1ccccc13)CCCC2`, for which the viability is 85.5%.

Turning to `COc1ccccc1NS(=O)(=O)N(C)C`, the viability was 104%.

In the case of `C=C1c2cc(CC)ccc2NC(=O)N1c1ccc(C)cc1`, the viability was 91.4%.

For `CCCCN(CCCC)C(=O)CCS(=O)(=O)c1ccc2c(c1)n(C)c(=O)c(=O)n2C`, the viability is 70.2%.

Consider `CCCC(C)C(=O)Nc1ccc(NC(C)=O)cc1` (centres undefined), for which the viability is 103%.

Regarding `CCCCC(=O)Nc1ccc(C(=O)NCCCn2ccnc2)cc1`, the viability was 7.32% (active).

Regarding `CCn1c(C)nc2cc(C(=O)NNS(=O)(=O)c3ccc(C)cc3C)ccc21`, the viability was 95.5%.

For `Cc1cccc2c1N(CC(=O)OC(C)C)C(=O)C2=O`, the viability was 71.7%.

`CC(C)(C)c1cc(=O)n2c(nc3ccccc32)[nH]1`: the viability was 75.5%.

For `O=C(O)CSc1nccn1-c1cccc(Cl)c1`, the viability was 88.9%.

`Cc1csc(NC(=O)NC2(C(F)(F)F)Oc3ccccc3O2)n1`: the viability was 22.9% (active).

`Cc1ccc(C(=O)Nc2ccccc2C(=O)NC2CCCCC2)cc1S(=O)(=O)N1CCOCC1`: the viability is 73%.

Take `CCCn1c(SCC(=O)Nc2cccc(C(=O)OCC)c2)nnc1-c1ccoc1C`: the viability is 78.9%.

Take `CCOC(=O)c1c(NC(=O)CSc2nnc(CNc3ccc(C)cc3C)o2)sc(C)c1C`: the viability was 92.8%.

With `CCOC(=O)c1cc2ccccc2nc1C`, the viability is 101%.

Turning to `COc1ccccc1C(=O)N1CC2(C)CC1CC(C)(C)C2` (centres undefined), the viability is 84.2%.

As for `Cn1nc(-c2ccccc2)c(CSc2cccc(Cl)c2)c1Cl`, the viability was 22% (active).

`O=C(NCc1ccco1)c1cc(-c2cccnc2)nc2ccc(Cl)cc12`: the viability was 68.3%.

`Cc1nc(NNC(=O)c2ccccc2)cc(-c2ccccc2)n1`: the viability was 91.7%.

For the compound `Clc1cccc(N=C2NN=C(c3ccc4c(c3)OCCO4)CS2)c1`, the viability was 1.44% (active).

Consider `Cc1ccc(S(=O)(=O)N(C)C2(C)CCS(=O)(=O)C2)cc1` (centres undefined), for which the viability is 109%.

With `Cc1ccc(C(CC(=O)O)Nc2nc(N3CCCCC3)nc(N3CCCCC3)n2)cc1` (centres undefined), the viability is 108%.

Turning to `COCc1[nH][nH]c(=O)c1C=Nc1ccc(F)cc1F`, the viability was 96.8%.

As to `COc1ccc(CNc2ccc3c(c2)CCC3)cc1OC`, the viability was 104%.

As to `CCOC(=O)C(=O)Nc1nc(-c2ccccc2)c(CC)s1`, the viability was 103%.

For the compound `Cn1c(=O)c2c(SCC(=O)N3CCOCC3)nc(C3CC3)nc2n(C)c1=O`, the viability was 81.8%.

For `CCOc1ccccc1NC(=O)C1CCCN(C(=O)Nc2ccccc2)C1` (centres undefined), the viability is 61.5%.

In the case of `COc1ccc(N2CCN(C(c3cc4ccc(C)cc4[nH]c3=O)c3nnnn3C3CCCC3)CC2)cc1` (centres undefined), the viability was 86.9%.

Turning to `CCOC(=O)N1CCC(Nc2c(NCCCN3CCN(CC)CC3)c(=O)c2=O)CC1`, the viability is 112%.

On to `O=C1C2C3C=CC(C4CC34)C2C(=O)N1/N=C/c1ccc(-c2ccccc2[N+](=O)[O-])o1` (centres undefined), for which the viability is 86.5%.

Regarding `CCSc1ccccc1C(=O)NCc1ccc(OC)cc1`, the viability was 92.6%.

Regarding `O=C(CCN1c2ccccc2Sc2ccccc21)Nc1ccccc1`, the viability was 70.8%.

Regarding `COc1ccc(C2=CC(c3cccc(OC)c3)n3nnnc3N2)cc1` (centres undefined), the viability was 11.4% (active).

On to `COC(=O)COc1ccc2oc(=O)cc(C)c2c1`, for which the viability is 91.9%.

In the case of `COc1cccc2sc(Nc3nc(C)c(C(C)=O)s3)nc12`, the viability was 32.5% (active).

As for `CCCn1c(C(O)c2cc(OC)ccc2OC)nc2ccccc21` (centres undefined), the viability was 95.3%.

As to `COc1ccc(CN(C(=O)CSc2nnc(-c3ccc(OC)c(OC)c3)o2)c2ccc(F)cc2)cc1`, the viability was 65.2%.

In the case of `Cc1nnc(SCC(=O)NCc2cccs2)[nH]c1=O`, the viability is 91.8%.

Turning to `C=CCn1c(CSc2nc3ccccc3s2)nnc1SCC(=O)NCc1ccco1`, the viability is 54.6%.

`O=C(Cn1cnc2c(cnn2-c2ccc(F)cc2)c1=O)NCCc1ccccc1`: the viability is 99.4%.

For `COc1ccc(NC(=O)c2cccc(NC(=O)c3ccco3)c2)c(OC)c1`, the viability was 88.5%.

For `CC1CCc2sc3nc(N4CCN(CCO)CC4)n4ncnc4c3c2C1` (centres undefined), the viability is 33.1% (active).

`COc1ccc(C2CC(=O)Nc3cc(C)c(C)cc32)c(OC)c1OC` (centres undefined): the viability was 78.6%.

On to `CCOc1cc(/C=N/O)cc(Br)c1OC`, for which the viability is 90.5%.

Turning to `Cn1c(=O)n(C)c2cc(S(=O)(=O)N3CCCc4ccccc43)ccc21`, the viability is 21.1% (active).

In the case of `N#C/C(=C\c1ccccc1)c1n[nH]c(Cn2cncn2)n1`, the viability is 96.8%.

`COc1ccc(CNCCCO)cc1OC`: the viability is 111%.

With `O=C(CSc1nnc(-c2cccs2)n1Cc1ccccc1)N1CCc2ccccc2C1`, the viability is 29.9% (active).

Turning to `O=C(c1ccc(Cl)cc1)c1ccc(OCC(O)CN2CCCCC2)cc1` (centres undefined), the viability was 64.1%.

For `Cc1onc(-c2ccccc2Cl)c1C(=O)OCC(=O)c1ccccc1`, the viability is 97%.

Take `CCn1c(/C=C/c2ccc([N+](=O)[O-])o2)nc2ccccc2c1=O`: the viability is 6.55% (active).

With `Cc1c(CCO)c(=O)n(-c2ccccc2)n1S(=O)(=O)c1ccc(F)cc1`, the viability is 75.6%.

Turning to `Clc1ccc(C2CC(c3cccs3)n3ncnc3N2)cc1Cl` (centres undefined), the viability is 35.8% (active).

Take `CC(=O)N1CCN(c2cccc(C)c2C)CC1`: the viability was 107%.

In the case of `C=CCO/N=C(\C)c1c(O)c(C)c(-c2ccccc2)n(-c2ccccc2)c1=O`, the viability is 96.7%.

As to `CN(C)CCSc1nc(N)c2c3c(sc2n1)COC(C)(C)C3`, the viability was 91.2%.

As to `O=C(c1cccc(F)c1)N1CCC(O)(c2cccnc2)CC1`, the viability was 88.1%.

For the compound `O=C(NC1=NCCS1)c1ccc(Cl)s1`, the viability was 93.3%.

`COc1ccccc1NC1=NC2(CCCC2)N=C(N)N1`: the viability was 91.5%.

Take `COc1ccc(OC)c(C(=O)c2ccc(C(=O)O)cc2)c1`: the viability is 99.1%.

For `Cn1c(NN)nc2sc3c(c2c1=O)CCC3`, the viability was 96.5%.

On to `CCOC(=O)N1CCN(C(=O)c2ccc3c(c2)N(Cc2ccc(C)cc2)CCS3)CC1`, for which the viability was 30.8% (active).

Regarding `CCCc1nc2ccccc2c(C(=O)OCC(=O)c2ccc3c(c2)NC(=O)CO3)c1CC`, the viability is 43.2%.

With `CCc1ccc(C2C(C#N)=C(N)Oc3n[nH]c(CC(=O)OC)c32)cc1` (centres undefined), the viability is 92.7%.

Consider `COC(=O)c1cn(-c2ccccc2)nc1-c1cccnc1`, for which the viability is 108%.

For `CC1(C)Cc2c(sc3nc(SCC(=O)NCc4ccccc4)n(-c4ccccc4)c(=O)c23)CS1`, the viability was 24.1% (active).

Turning to `COC(=O)c1ccccc1NC(=O)Cn1nc(C(F)(F)F)c2c1CCC2`, the viability was 84.3%.

With `CNc1nc(SC)nc(N(C#N)CC(=O)OC)n1`, the viability is 92.4%.

As for `O=C(Nc1ncc2c(n1)CC(c1ccco1)CC2=O)c1ccc(Cl)cc1` (centres undefined), the viability is 80.7%.

On to `Cc1cccc(NC(=O)CSc2nnc(NC(=O)CN3CCOCC3)s2)c1`, for which the viability is 79.3%.

Regarding `Cn1c(-c2ccco2)nc2cc3ccccc3cc21`, the viability was 37.4% (active).

Turning to `C/C(=N\NS(=O)(=O)c1ccc(Br)cc1)c1cccs1`, the viability is 110%.
